# Experimental data: PubChem BioAssay (NCATS)
# Results filed as inconclusive are left out. A number with no mark means an inactive call. Activity calls are given as the source filed them. The call rests on the fitted dose curve; in most records, active means well fitted activation curve with a large enough effect; inconclusive means small, poorly fitted or top-dose-only effect; inactive means flat fitted curve, though single readings scatter. Bridge positions count the residues as written; N and C are the ends. Square brackets hold non-standard residues; d marks the D form. Side chains are listed from the residue outwards. Peptide text beside a SMILES is read from it. * marks the point of attachment. Phg(4-OMe) = COc1ccc([C@H](N)C(=O)O)cc1; d(aIle) = CC[C@H](C)[C@@H](N)C(=O)O; d(aThr) = C[C@@H](O)[C@@H](N)C(=O)O; NMeF = CN[C@@H](Cc1ccccc1)C(=O)O; Isobutyryl = CC(C)C(=O)*
# Experiment: qHTS for H2AX Agonists against the NCATS CANVASS Library (AID 1347378); on activation: 0% is about no effect
# Details: CHO-K1 H2AX phosphorylation, HTRF TR-FRET, 3 h; series mostly up to 76.9 µM; activation: at the top concentration
# Outline: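 Signal is the 665/620 nm emission ratio from europium cryptate and d2 antibody pair, rising with S139-phosphorylated H2AX. CHO-K1 cells saw test agents for 3 hr at 37C; detection ran 24 hr at room temperature.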
# Potency means the concentration at half of the fitted maximal effect.
Structure (SMILES),activation,Potency
C/C=C(/C)c1c(Cl)c(O)c(C)c2c1Oc1c(Cl)c(O)c(Cl)c(C)c1C(=O)O2,0.495%,
C=C[C@@]1(C)CC[C@@H]([C@H](C)C(=O)/C=C/C(C)(C)O)O1,3.34%,
C=C1CC[C@@H](O[C@H]2C[C@@](O)([C@H](C)NC(=O)c3[nH]c(C)c(Cl)c3Cl)[C@H](O)[C@@H](C)O2)[C@@H]2C=C[C@H](C)C(/C(O)=C3/C(=O)[C@H](C(C)C)N([C@@H]4O[C@H](C)[C@H](OC(N)=O)[C@H](OC(C)=O)[C@@H]4OC)C3=O)[C@@H]12 (stereo partly specified),-2.71%,
COc1ccc([C@@H]2CC(=O)c3c(cc(O)c(C/C=C(\C)CCC=C(C)C)c3O)O2)cc1,3.21% [at 15.3 µM],
O=c1cc(-c2ccc(O)c(O)c2)oc2cc(O[C@@H]3O[C@H](CO)[C@@H](O)[C@H](O)[C@H]3O)cc(O)c12,12%,
CC[C@H](C)[C@H]1NC(=O)[C@@H](NC(=O)C(C)C)[C@@H](C)OC(=O)[C@H](COC(=O)CNC(C)=O)NC(=O)[C@@H]([C@@H](C)O)NC(=O)[C@H](Cc2ccccc2)N(C)C(=O)[C@H](c2ccc(OC)cc2)NC1=O (Isobutyryl-T[d(aIle)][Phg(4-OMe)][NMeF][d(aThr)]S([Gly-Ac]); ester 1-C),-3.26%,
C/C1=C/[C@@H](C)[C@H](O)[C@@H](O)/C=C/CC/C=C/C(=O)O[C@@H]1[C@H](C)C(=O)CCCC1CC(=O)NC(=O)C1,-7.69%,
CC(=O)Oc1cc2c(c(OC(C)=O)c1C1CCc3cc(Cl)c(Cl)n31)C(=O)n1c-2cc(Cl)c1Cl (stereo unspecified),7.8%,
COc1ccc2[nH]c3c(c2c1)CCN1C[C@H]2C[C@@H](OC(=O)c4cc(OC)c(OC)c(OC)c4)[C@H](OC)[C@@H](OC)[C@H]2C[C@H]31,6.64%,
O[C@H]1c2ccccc2-c2c3c(cc4c2[C@@H]1NCC4)OCO3,-3.02%,
CC(C)=CC[C@H]1C[C@@]2(CC=C(C)C)C(=O)[C@](CC=C(C)C)(C(=O)C(C(=O)c3ccccc3)=C2O)C1(C)C,-2.84%,
C[C@]12CC[C@]3(C1)[C@H](CC2=O)C[C@@H](OC(=O)c1ccccc1)[C@H]1[C@](C)(C(=O)O)CCC[C@@]13C,-1.3%,
CC(=O)O[C@H]1c2ccccc2-c2c3c(cc4c2[C@@H]1N(C(C)=O)CC4)OCO3,5.21%,
C=C[C@](Cl)(CBr)CCC=C(C)C,9.35%,
C=C1CC[C@@H](Br)C(C)(C)[C@]12CC=C(C)C(=O)C2,-4.92%,
COc1cc2c(cc1OC)[C@@H](c1ccc3c(c1)OCO3)C(C)C(C)C2=O (stereo partly specified),12.6%,

Structure (SMILES),activation,Potency
C[C@H]1C=C[C@H]2CCCC[C@@H]2[C@H]1C(=O)[C@H]1CC2=C(C(=O)O)CCN2C1=O,4.81%,
CC(C)[C@]12CC[C@@]3(C)[C@H](C)CC[C@H](O)[C@@]3(CC1)c1cc3c(cc12)[nH]c1ccccc13,7.09%,
C/C=C1/CN2C3CC1C1C=CC(=O)N4c5ccccc5[C@@]3(C[C@@H]2C2=C[C@H]3C5CC6N(CC[C@@]67c6ccccc6N(C2=O)[C@@H]37)C/C5=C/C)[C@H]14 (stereo partly specified),,21.7 µM (active)
CC(C)=CCC[C@]12c3cc4c(cc3CC[C@@]1(C)[C@H](C)CC[C@@H]2O)[nH]c1ccccc14,-5.66%,
Oc1ccc(C2Oc3cc(O)c4c(c3[C@@H]2c2cc(O)cc(O)c2)[C@H]2C(c3ccc(O)cc3)c3c(O)cc5c(c3[C@H]2C4c2ccc(O)cc2)[C@H](c2cc(O)cc(O)c2)C(c2ccc(O)cc2)O5)cc1 (stereo partly specified),1.8%,
COc1cc(O)c(C(=O)[C@@H]2[C@H](CC=C(C)C)C(C)=CC[C@H]2c2ccccc2)c(O)c1,0.604%,
C=C(C)CC[C@H](Cc1c(O)cc(O)c2c1O[C@H](c1ccc(O)cc1)CC2=O)C(=C)C,1.32%,
COc1cc(/C=C/C(=O)OC[C@@H](Cc2ccc(O)c(OC)c2)[C@@H](COC(=O)/C=C/c2ccc(O)c(OC)c2)Cc2ccc(O)c(OC)c2)ccc1O,29.1%,
C=CC(CCCCC)C1C(=O)NC(=O)C1C(=O)C1C2C(C)CC(C(=O)O)CC2CC1(O)C(=O)/C=C/C (stereo unspecified),-11.2%,
C[C@]12CCC[C@](C)(C(=O)O)[C@@H]1CC[C@@]1(C)c3cocc3CC[C@H]21,0.305%,
COc1c(O)cc2c(c1O)C(=O)c1c(coc1C)C2=O,3.37%,
CC(C)C[C@@H]1c2c(O)c(C=O)c(O)c(C=O)c2O[C@]2(C)C=C[C@@H](C(C)C)C[C@H]12,-2.18%,
CO[C@H]1[C@@H](OC(=O)/C(C)=C\[C@@H]2O[C@@H]2[C@H]2O[C@H]2C)[C@H](O)[C@H](OCC23C[C@@H]4[C@H](C)CC[C@H]4C4(C=O)CC2C=C(C(C)C)C34C(=O)O)O[C@@H]1C (stereo partly specified),0.138%,
C/C=C/C1C=CC2CC(C)CC(C)C2C1C(=O)CC(=O)NC(CO)C/C=C/CCCCC (stereo unspecified),-1%,
CC[C@H]1[C@H](C)[C@H](c2cc(OC)c(OC)cc2OC)[C@@H](C)[C@H](c2cc(OC)c(OC)cc2OC)[C@@]12C=C(OC)C(=O)C=C2OC,5.8%,
